From PubChem BioAssay AID1159580 (chemical genetic matrix, 2015)
In all, about 5,500 compounds went through this assay and about 2,000 (36%) were called active. About 18% were inconclusive and are not listed. No stated cut-off is given here; in the data, active means normalized growth mostly below about 0.91 (no sharp cut-off); inconclusive means no clear call, values can overlap the other calls; inactive means mostly above about 0.92. Some of the results follow.

Assay: chemical genetic growth profiling, strain panel (AID 1159580);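 further: tested at 20 µM; growth read once vehicle control cultures reached saturation at 30 °C; 1 = growth at the plate median or of vehicle wells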
Conditions: growth OD

Measured: normalized growth

O=C(O)CN(CC(=O)O)Cc1cc2c(-c3ccccc3C(=O)O)c3cc(CN(CC(=O)O)CC(=O)O)c(=O)cc-3oc2cc1O
active: S. cerevisiae deletion strains, locus YLR262C, strain YPT6 (second series), stronger effect = lower value 0.817 | S. cerevisiae deletion strains, locus YMR058W, strain fet3, stronger effect = lower value 0.466 | S. cerevisiae deletion strains, locus YNL209W, strain ssb2, stronger effect = lower value 0.911 | S. cerevisiae deletion strains, locus YOR106W, strain vam3, stronger effect = lower value 0.773 | S. cerevisiae deletion strains, locus YOR270C, strain vph1, stronger effect = lower value 0.764 | S. cerevisiae deletion strains, locus YPL051W, strain arl3, stronger effect = lower value 0.867
inactive: S. cerevisiae deletion strains, locus YJR043C, strain POL32, stronger effect = lower value 1.01 | S. cerevisiae deletion strains, locus YJR075W, strain HOC1, stronger effect = lower value 1.03 | S. cerevisiae deletion strains, locus YKL009W, strain mrt4, stronger effect = lower value 1.02 | S. cerevisiae deletion strains, locus YKL068W, stronger effect = lower value 1.01 | S. cerevisiae deletion strains, locus YKL085W, strain MDH1 (second series), stronger effect = lower value 1.01 | S. cerevisiae deletion strains, locus YKL085W, strain MDH1, stronger effect = lower value 1.01 | S. cerevisiae deletion strains, locus YKL160W, strain elf1, stronger effect = lower value 0.96 | S. cerevisiae deletion strains, locus YKL190W, strain CNB1, stronger effect = lower value 1.01 | S. cerevisiae deletion strains, locus YKR001C, strain vps1, stronger effect = lower value 1.02 | S. cerevisiae deletion strains, locus YKR026C, strain gcn3, stronger effect = lower value 0.986 | S. cerevisiae deletion strains, locus YKR091W, strain srl3, stronger effect = lower value 0.965 | S. cerevisiae deletion strains, locus YLL001W, strain dnm1, stronger effect = lower value 0.984 | S. cerevisiae deletion strains, locus YLL026W, stronger effect = lower value 0.987 | S. cerevisiae deletion strains, locus YLL041C, strain sdh2, stronger effect = lower value 0.974 | S. cerevisiae deletion strains, locus YLR027C, strain aat2, stronger effect = lower value 0.969 | S. cerevisiae deletion strains, locus YLR039C, strain RIC1, stronger effect = lower value 1.05 | S. cerevisiae deletion strains, locus YLR058C, strain SHM2, stronger effect = lower value 1 | S. cerevisiae deletion strains, locus YLR102C, strain apc9, stronger effect = lower value 1.03 | S. cerevisiae deletion strains, locus YLR221C, strain rsa3, stronger effect = lower value 0.984 | S. cerevisiae deletion strains, locus YLR258W, strain gsy2, stronger effect = lower value 0.967 | S. cerevisiae deletion strains, locus YLR262C, strain YPT6, stronger effect = lower value 1.06 | S. cerevisiae deletion strains, locus YLR268W, strain sec22, stronger effect = lower value 1.01 | S. cerevisiae deletion strains, locus YLR320W, strain mms22, stronger effect = lower value 0.973 | S. cerevisiae deletion strains, locus YLR330W, strain CHS5, stronger effect = lower value 1.01 | S. cerevisiae deletion strains, locus YLR342W, strain FKS1 (second series), stronger effect = lower value 1 | S. cerevisiae deletion strains, locus YLR342W, strain FKS1, stronger effect = lower value 0.964 | S. cerevisiae deletion strains, locus YLR357W, strain rsc2, stronger effect = lower value 0.896 | S. cerevisiae deletion strains, locus YLR370C, strain arc18, stronger effect = lower value 0.964 | S. cerevisiae deletion strains, locus YLR371W, strain rom2, stronger effect = lower value 1.02 | S. cerevisiae deletion strains, locus YLR384C, strain iki3, stronger effect = lower value 0.973 | S. cerevisiae deletion strains, locus YLR418C, strain cdc73, stronger effect = lower value 1.03 | S. cerevisiae deletion strains, locus YML016C, strain PPZ1, stronger effect = lower value 1.01 | S. cerevisiae deletion strains, locus YML032C, strain rad52, stronger effect = lower value 1.03 | S. cerevisiae deletion strains, locus YML120C, strain ndi1, stronger effect = lower value 0.968 | S. cerevisiae deletion strains, locus YML124C, strain tub3, stronger effect = lower value 1.02 | S. cerevisiae deletion strains, locus YMR078C, strain ctf18, stronger effect = lower value 1.03 | S. cerevisiae deletion strains, locus YMR125W, strain sto1, stronger effect = lower value 1.01 | S. cerevisiae deletion strains, locus YMR129W, stronger effect = lower value 0.964 | S. cerevisiae deletion strains, locus YMR205C, strain PFK2, stronger effect = lower value 0.989 | S. cerevisiae deletion strains, locus YMR223W, strain ubp8, stronger effect = lower value 1 | S. cerevisiae deletion strains, locus YMR231W, strain pep5, stronger effect = lower value 0.942 | S. cerevisiae deletion strains, locus YMR263W, strain SAP30, stronger effect = lower value 1.02 | S. cerevisiae deletion strains, locus YMR307W, strain GAS1, stronger effect = lower value 0.947 | S. cerevisiae deletion strains, locus YNL067W, strain RPL9B, stronger effect = lower value 1.03 | S. cerevisiae deletion strains, locus YNL071W, strain lat1, stronger effect = lower value 0.973 | S. cerevisiae deletion strains, locus YNL128W, strain TEP1, stronger effect = lower value 0.96 | S. cerevisiae deletion strains, locus YNL153C, strain GIM3, stronger effect = lower value 0.998 | S. cerevisiae deletion strains, locus YNL233W, strain BNI4, stronger effect = lower value 0.994 | S. cerevisiae deletion strains, locus YNL248C, strain rpa49, stronger effect = lower value 1.02 | S. cerevisiae deletion strains, locus YNL250W, strain rad50, stronger effect = lower value 1.01 | S. cerevisiae deletion strains, locus YNL271C, strain bni1, stronger effect = lower value 1.01 | S. cerevisiae deletion strains, locus YNL298W, strain CLA4, stronger effect = lower value 1.04 | S. cerevisiae deletion strains, locus YNL307C, strain MCK1, stronger effect = lower value 1.03 | S. cerevisiae deletion strains, locus YNL322C, strain KRE1 (second series), stronger effect = lower value 0.967 | S. cerevisiae deletion strains, locus YNL322C, strain KRE1, stronger effect = lower value 1.01 | S. cerevisiae deletion strains, locus YNR049C, strain mso1, stronger effect = lower value 0.956 | S. cerevisiae deletion strains, locus YNR052C, strain pop2, stronger effect = lower value 1.02 | S. cerevisiae deletion strains, locus YOL006C, strain TOP1, stronger effect = lower value 1 | S. cerevisiae deletion strains, locus YOL012C, strain htz1 1.12 | S. cerevisiae deletion strains, locus YOL147C, strain pex11, stronger effect = lower value 1.02 | S. cerevisiae deletion strains, locus YOR001W, strain rrp6, stronger effect = lower value 0.939 | S. cerevisiae deletion strains, locus YOR061W, strain CKA2, stronger effect = lower value 1 | S. cerevisiae deletion strains, locus YOR069W, strain VPS5, stronger effect = lower value 1.01 | S. cerevisiae deletion strains, locus YOR070C, strain gyp1, stronger effect = lower value 0.986 | S. cerevisiae deletion strains, locus YOR080W, strain dia2, stronger effect = lower value 0.947 | S. cerevisiae deletion strains, locus YOR083W, strain WHI5, stronger effect = lower value 0.958 | S. cerevisiae deletion strains, locus YOR136W, strain idh2, stronger effect = lower value 1.02 | S. cerevisiae deletion strains, locus YOR144C, strain elg1, stronger effect = lower value 1.02 | S. cerevisiae deletion strains, locus YOR184W, strain ser1, stronger effect = lower value 1.03 | S. cerevisiae deletion strains, locus YOR265W, strain rbl2, stronger effect = lower value 0.984 | S. cerevisiae deletion strains, locus YOR290C, strain snf2, stronger effect = lower value 0.904 | S. cerevisiae deletion strains, locus YOR316C, strain cot1, stronger effect = lower value 1.02 | S. cerevisiae deletion strains, locus YPL055C, strain LGE1, stronger effect = lower value 0.974 | S. cerevisiae deletion strains, locus YPL078C, strain atp4, stronger effect = lower value 0.939 | S. cerevisiae deletion strains, locus YPL106C, strain sse1, stronger effect = lower value 0.87 | S. cerevisiae deletion strains, locus YPL240C, strain hsp82, stronger effect = lower value 0.971 | S. cerevisiae deletion strains, locus YPL241C, strain CIN2, stronger effect = lower value 0.987 | S. cerevisiae deletion strains, locus YPR119W, strain clb2, stronger effect = lower value 1.02 | S. cerevisiae deletion strains, locus YPR141C, strain kar3, stronger effect = lower value 1.02 | S. cerevisiae deletion strains, locus YPR163C, strain tif3, stronger effect = lower value 1.01 | S. cerevisiae deletion strains, locus YPR167C, strain met16, stronger effect = lower value 1.03 | S. cerevisiae deletion strains, strain wtn01, stronger effect = lower value 1.01 | S. cerevisiae strains, strain wild type, stronger effect = lower value 0.999
